{"source": "PubChem BioAssay (NCATS)", "note": "Inconclusive results are not listed. A call without a number means that no potency is given here. Active and inactive are the calls of the source. Unless noted, calls come from the whole dose curve.", "data": [{"test_system": "not listed separately", "assay": "qHTS for Inhibitors of the Functional Ribonucleoprotein Complex (vRNP) of Lassa (LASV) Arenavirus: Viability assay - alamar blue signal for LASV Primary Screen (AID 1347083; calls by dose curve; tested in HEK293 reporter line; note: nearly all actives have a fitted effect of over 80% in size; note: potency is the fitted concentration of half-maximal effect)", "conditions": "cell viability, alamar blue fluorescence (LASV minigenome counter-screen); series mostly up to 57.5 µM", "values": [{"smiles": "CC(C)NP(=O)(NC(C)C)OP(=O)(NC(C)C)NC(C)C", "Potency": "inactive"}, {"smiles": "CN1C2CCC1CC(OC(c1ccccc1)c1ccccc1N)C2", "note": "(stereo unspecified)", "Potency": "inactive"}, {"smiles": "NCCCP(=O)(O)O", "Potency": "inactive"}, {"smiles": "O=[N+]([O-])c1ccc2nc(N3CCNCC3)ccc2c1", "Potency": "inactive"}, {"smiles": "NC(Cc1cc(O)c(O)cc1O)C(=O)O", "note": "(stereo unspecified)", "Potency": "inactive"}, {"smiles": "O=[N+]([O-])c1cc(O)c(O)c([N+](=O)[O-])c1", "Potency": "inactive"}, {"smiles": "NCCc1c[nH]c2ccc(C(N)=O)cc12", "Potency": "inactive"}, {"smiles": "CC(Cc1ccc(OCC(=O)O)cc1)NCC(O)c1cccc(Cl)c1", "note": "(stereo unspecified)", "Potency": "inactive"}, {"smiles": "CC(C)(C)c1o[nH]c(=O)c1CC(N)C(=O)O", "note": "(stereo unspecified)", "Potency": "inactive"}, {"smiles": "OC1CCCCC1N1CCC(c2ccccc2)CC1", "note": "(stereo unspecified)", "Potency": "inactive"}, {"smiles": "CNc1ccc2oc(C[C@H]3O[C@@]4(CC[C@H]3C)O[C@H]([C@H](C)C(=O)c3ccc[nH]3)[C@H](C)C[C@H]4C)nc2c1C(=O)O", "Potency": "11.2 µM (active)"}, {"smiles": "CC12NC(Cc3ccccc31)c1ccccc12", "note": "(stereo unspecified)", "Potency": "inactive"}, {"smiles": "N=C(N)c1ccc(CS(=O)(=O)F)cc1", "Potency": "inactive"}, {"smiles": "Clc1cc(I)cc(Cl)c1NC1=NCCN1", "Potency": "inactive"}, {"smiles": "CC(=O)OCC1=C(C(=O)O)N2C(=O)[C@@H](NC(=O)CCC[C@@H](N)C(=O)O)[C@H]2SC1", "Potency": "inactive"}, {"smiles": "CCCN(CCC)[C@H]1CCc2c(F)ccc(O)c2C1", "Potency": "inactive"}, {"smiles": "CN1CCc2cc(O)cc3c2[C@H]1Cc1ccc(O)c(O)c1-3", "Potency": "inactive"}, {"smiles": "Cc1sc2ccccc2c1CC1=NCCN1", "Potency": "inactive"}, {"smiles": "CCOC(=O)c1ncn2c1[C@@H]1CCCN1C(=O)c1cc(OC)ccc1-2", "Potency": "inactive"}, {"smiles": "CC(=O)c1c(O)c(C)c(O)c(Cc2c(O)c3c(c(C(=O)/C=C/c4ccccc4)c2O)OC(C)(C)C=C3)c1O", "Potency": "inactive"}, {"smiles": "CN1CC[C@@]2(C)c3cc(OC(=O)Nc4ccccc4)ccc3N(C)[C@@H]12", "Potency": "inactive"}, {"smiles": "Nc1ccc(CCN2CCN(c3cccc(C(F)(F)F)c3)CC2)cc1", "Potency": "inactive"}, {"smiles": "COc1ccc2[nH]cc(CCN)c2c1", "Potency": "inactive"}, {"smiles": "Oc1ccc2c3c1O[C@H]1c4[nH]c5ccccc5c4C[C@@]4(O)C(C2)N(CC2CC2)CCC314", "note": "(stereo partly specified)", "Potency": "inactive"}, {"smiles": "CC(C)(O)[C@@H]1C2OC(=O)[C@@H]1[C@]1(O)C[C@H]3O[C@]34C(=O)O[C@H]2[C@]14C", "note": "(tested in a mixture with another compound)", "Potency": "inactive"}, {"smiles": "CN1CC[C@@]2(C)c3cc(O)ccc3N(C)C12", "note": "(stereo partly specified)", "Potency": "inactive"}]}, {"test_system": "not listed separately", "assay": "qHTS for Inhibitors of the Functional Ribonucleoprotein Complex (vRNP) of Lymphocytic Choriomeningitis Arenaviruses (LCMV): Viability assay - alamar blue signal for LCMV Primary Screen (AID 1347085; calls by dose curve; tested in HEK293 reporter line; note: nearly all actives have a fitted effect of over 80% in size)", "conditions": "alamar blue viability counter-screen, LCMV vRNP screen cells; series mostly up to 57.5 µM", "values": [{"smiles": "CC(C)NP(=O)(NC(C)C)OP(=O)(NC(C)C)NC(C)C", "Potency": "inactive"}, {"smiles": "CN1C2CCC1CC(OC(c1ccccc1)c1ccccc1N)C2", "note": "(stereo unspecified)", "Potency": "inactive"}, {"smiles": "NCCCP(=O)(O)O", "Potency": "inactive"}, {"smiles": "O=[N+]([O-])c1ccc2nc(N3CCNCC3)ccc2c1", "Potency": "inactive"}, {"smiles": "NC(Cc1cc(O)c(O)cc1O)C(=O)O", "note": "(stereo unspecified)", "Potency": "inactive"}, {"smiles": "O=[N+]([O-])c1cc(O)c(O)c([N+](=O)[O-])c1", "Potency": "inactive"}, {"smiles": "NCCc1c[nH]c2ccc(C(N)=O)cc12", "Potency": "inactive"}, {"smiles": "CC(Cc1ccc(OCC(=O)O)cc1)NCC(O)c1cccc(Cl)c1", "note": "(stereo unspecified)", "Potency": "inactive"}, {"smiles": "OC1CCCCC1N1CCC(c2ccccc2)CC1", "note": "(stereo unspecified)", "Potency": "inactive"}, {"smiles": "CNc1ccc2oc(C[C@H]3O[C@@]4(CC[C@H]3C)O[C@H]([C@H](C)C(=O)c3ccc[nH]3)[C@H](C)C[C@H]4C)nc2c1C(=O)O", "Potency": "inactive"}, {"smiles": "CC12NC(Cc3ccccc31)c1ccccc12", "note": "(stereo unspecified)", "Potency": "inactive"}, {"smiles": "N=C(N)c1ccc(CS(=O)(=O)F)cc1", "Potency": "inactive"}, {"smiles": "Clc1cc(I)cc(Cl)c1NC1=NCCN1", "Potency": "inactive"}, {"smiles": "CC(=O)OCC1=C(C(=O)O)N2C(=O)[C@@H](NC(=O)CCC[C@@H](N)C(=O)O)[C@H]2SC1", "Potency": "inactive"}, {"smiles": "CCCN(CCC)[C@H]1CCc2c(F)ccc(O)c2C1", "Potency": "inactive"}, {"smiles": "CN1CCc2cc(O)cc3c2[C@H]1Cc1ccc(O)c(O)c1-3", "Potency": "inactive"}, {"smiles": "Cc1sc2ccccc2c1CC1=NCCN1", "Potency": "inactive"}, {"smiles": "CCOC(=O)c1ncn2c1[C@@H]1CCCN1C(=O)c1cc(OC)ccc1-2", "Potency": "inactive"}, {"smiles": "CC(=O)c1c(O)c(C)c(O)c(Cc2c(O)c3c(c(C(=O)/C=C/c4ccccc4)c2O)OC(C)(C)C=C3)c1O", "Potency": "inactive"}, {"smiles": "CN1CC[C@@]2(C)c3cc(OC(=O)Nc4ccccc4)ccc3N(C)[C@@H]12", "Potency": "inactive"}, {"smiles": "Nc1ccc(CCN2CCN(c3cccc(C(F)(F)F)c3)CC2)cc1", "Potency": "inactive"}, {"smiles": "COc1ccc2[nH]cc(CCN)c2c1", "Potency": "inactive"}, {"smiles": "Oc1ccc2c3c1O[C@H]1c4[nH]c5ccccc5c4C[C@@]4(O)C(C2)N(CC2CC2)CCC314", "note": "(stereo partly specified)", "Potency": "inactive"}, {"smiles": "CC(C)(O)[C@@H]1C2OC(=O)[C@@H]1[C@]1(O)C[C@H]3O[C@]34C(=O)O[C@H]2[C@]14C", "note": "(tested in a mixture with another compound)", "Potency": "inactive"}, {"smiles": "CN1CC[C@@]2(C)c3cc(O)ccc3N(C)C12", "note": "(stereo partly specified)", "Potency": "inactive"}]}, {"biological_target": "Nucleoprotein (Lymphocytic choriomeningitis virus (strain Armstrong)) (UniProt P09992)", "sequence (P09992 whole entry, looked up)": "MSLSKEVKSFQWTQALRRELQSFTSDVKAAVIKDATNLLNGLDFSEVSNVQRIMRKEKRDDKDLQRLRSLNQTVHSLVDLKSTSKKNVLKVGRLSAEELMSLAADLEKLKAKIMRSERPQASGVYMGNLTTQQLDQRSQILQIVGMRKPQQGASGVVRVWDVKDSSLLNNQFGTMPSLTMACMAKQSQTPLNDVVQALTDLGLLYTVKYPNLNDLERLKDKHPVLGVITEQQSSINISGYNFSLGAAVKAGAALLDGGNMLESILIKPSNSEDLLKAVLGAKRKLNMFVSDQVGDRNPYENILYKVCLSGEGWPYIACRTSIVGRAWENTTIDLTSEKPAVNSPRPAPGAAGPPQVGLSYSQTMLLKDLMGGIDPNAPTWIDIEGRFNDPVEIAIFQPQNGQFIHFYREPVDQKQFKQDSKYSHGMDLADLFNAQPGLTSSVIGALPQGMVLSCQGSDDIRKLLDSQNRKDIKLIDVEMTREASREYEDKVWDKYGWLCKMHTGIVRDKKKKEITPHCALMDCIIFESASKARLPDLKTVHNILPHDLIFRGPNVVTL", "assay": "qHTS for Inhibitors of the Functional Ribonucleoprotein Complex (vRNP) of Lymphocytic Choriomeningitis Arenaviruses (LCMV): LCMV Primary Screen - GLuc reporter signal (AID 1347086); note: nearly all actives have a fitted effect of over 70% in size", "conditions": "LCMV minigenome vRNP cell assay, Gaussia luciferase reporter; series mostly up to 57.5 µM", "values": [{"smiles": "CC(C)NP(=O)(NC(C)C)OP(=O)(NC(C)C)NC(C)C", "Potency": "inactive"}, {"smiles": "CN1C2CCC1CC(OC(c1ccccc1)c1ccccc1N)C2", "note": "(stereo unspecified)", "Potency": "inactive"}, {"smiles": "NCCCP(=O)(O)O", "Potency": "inactive"}, {"smiles": "O=[N+]([O-])c1ccc2nc(N3CCNCC3)ccc2c1", "Potency": "inactive"}, {"smiles": "NC(Cc1cc(O)c(O)cc1O)C(=O)O", "note": "(stereo unspecified)", "Potency": "inactive"}, {"smiles": "O=[N+]([O-])c1cc(O)c(O)c([N+](=O)[O-])c1", "Potency": "inactive"}, {"smiles": "NCCc1c[nH]c2ccc(C(N)=O)cc12", "Potency": "inactive"}, {"smiles": "CC(Cc1ccc(OCC(=O)O)cc1)NCC(O)c1cccc(Cl)c1", "note": "(stereo unspecified)", "Potency": "inactive"}, {"smiles": "OC1CCCCC1N1CCC(c2ccccc2)CC1", "note": "(stereo unspecified)", "Potency": "inactive"}, {"smiles": "CNc1ccc2oc(C[C@H]3O[C@@]4(CC[C@H]3C)O[C@H]([C@H](C)C(=O)c3ccc[nH]3)[C@H](C)C[C@H]4C)nc2c1C(=O)O", "Potency": "inactive"}, {"smiles": "CC12NC(Cc3ccccc31)c1ccccc12", "note": "(stereo unspecified)", "Potency": "inactive"}, {"smiles": "N=C(N)c1ccc(CS(=O)(=O)F)cc1", "Potency": "inactive"}, {"smiles": "Clc1cc(I)cc(Cl)c1NC1=NCCN1", "Potency": "inactive"}, {"smiles": "CC(=O)OCC1=C(C(=O)O)N2C(=O)[C@@H](NC(=O)CCC[C@@H](N)C(=O)O)[C@H]2SC1", "Potency": "inactive"}, {"smiles": "CCCN(CCC)[C@H]1CCc2c(F)ccc(O)c2C1", "Potency": "inactive"}, {"smiles": "CN1CCc2cc(O)cc3c2[C@H]1Cc1ccc(O)c(O)c1-3", "Potency": "inactive"}, {"smiles": "Cc1sc2ccccc2c1CC1=NCCN1", "Potency": "inactive"}, {"smiles": "CCOC(=O)c1ncn2c1[C@@H]1CCCN1C(=O)c1cc(OC)ccc1-2", "Potency": "inactive"}, {"smiles": "CC(=O)c1c(O)c(C)c(O)c(Cc2c(O)c3c(c(C(=O)/C=C/c4ccccc4)c2O)OC(C)(C)C=C3)c1O", "Potency": "inactive"}, {"smiles": "CN1CC[C@@]2(C)c3cc(OC(=O)Nc4ccccc4)ccc3N(C)[C@@H]12", "Potency": "inactive"}, {"smiles": "Nc1ccc(CCN2CCN(c3cccc(C(F)(F)F)c3)CC2)cc1", "Potency": "inactive"}, {"smiles": "COc1ccc2[nH]cc(CCN)c2c1", "Potency": "inactive"}, {"smiles": "Oc1ccc2c3c1O[C@H]1c4[nH]c5ccccc5c4C[C@@]4(O)C(C2)N(CC2CC2)CCC314", "note": "(stereo partly specified)", "Potency": "inactive"}, {"smiles": "CC(C)(O)[C@@H]1C2OC(=O)[C@@H]1[C@]1(O)C[C@H]3O[C@]34C(=O)O[C@H]2[C@]14C", "note": "(tested in a mixture with another compound)", "Potency": "inactive"}, {"smiles": "CN1CC[C@@]2(C)c3cc(O)ccc3N(C)C12", "note": "(stereo partly specified)", "Potency": "inactive"}]}]}
